In the supplement of paper PMC12669032:
A number with no mark means an inactive call.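 The calls were made as follows: active = AUC reduced over 20% with Padj below 0.05 in at least 2 of 3 replicates; inactive = otherwise.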

Experiments:
Roseburia intestinalis = experiment: growth AUC relative to DMSO control (median of replicates) (fraction); higher = more growth (less inhibition), active = hit call of the paper; conditions: 20 µM; 24 h
Method in brief: (§1)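 Three biological replicates, each grown on a separate day, were combined as a median for every value. In each, a gut bacterial monoculture in mGAM started at OD600 0.05 and grew anaerobically at 37 °C with 20 µM compound (1% DMSO), with OD600 read hourly over 24 h. Area under the growth curve was normalised against the plate median of solvent-only wells, or against row and column medians on the industrial chemical plate, after the minimum OD was set to 0.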

Streptococcus salivarius = experiment: as above; conditions: 20 µM; 24 h
Method in brief: as §1

| SMILES | growth AUC (Roseburia intestinalis) | growth AUC (Streptococcus salivarius) |
| --- | --- | --- |
| CNC(=O)Oc1cccc(N=CN(C)C)c1.Cl | 0.992 | 1.02 |
| CC(C1CC1)C(O)(Cn1cncn1)c1ccc(Cl)cc1 (mixture of isomers) | 1.06 | 0.973 |
| CNc1cnn(-c2cccc(C(F)(F)F)c2)c(=O)c1Cl | 1.03 | 0.976 |
| Cc1c(COC(=O)[C@@H]2[C@H](/C=C(\Cl)C(F)(F)F)C2(C)C)cccc1-c1ccccc1 | 0.924 | 0.949 |
| COc1cc(OC)nc(NC(=O)NS(=O)(=O)c2ncccc2C(=O)N(C)C)n1 | 1.01 | 0.975 |
| CC(C)N(C(=O)COc1nnc(C(F)(F)F)s1)c1ccc(F)cc1 | 1.01 | 0.949 |
| COP(=O)(OC)OC1=C(Cl)C2C=CCC12 (centres undefined) | 1.04 | 1.03 |
| Cc1ccccc1CO[C@@H]1C[C@@]2(C(C)C)CC[C@]1(C)O2 (mixture of isomers) | 0.978 | 0.97 |
| COC(=O)c1ccccc1S(=O)(=O)NC(=O)N(C)c1nc(C)nc(OC)n1 | 0.998 | 1.01 |
| c1coc(-c2nc3ccccc3[nH]2)c1 | 1.04 | 0.984 |
| Cc1cc(Cl)ccc1N=CN(C)C.Cl | 0.994 | 0.99 |
| Cc1cccc2sc3nncn3c12 | 0.976 | 1.02 |
